Most compounds without a hit are left out; they make up all but 19% or so of the library.
Pf growth 96h: P. falciparum growth inhibition at 96 hour, primary screen for plastid delayed-death inhibitors; P. falciparum luciferase reporter growth, 96 h; Potency, µM (top dose mostly 28.7 µM), for inactives: at the top dose activity change, negative = inhibition, usual class: inhibitors; 6.9% of 320,000 active; also: potency is read from the fitted curve at half-maximal effect; % is scaled to controls: 0 for no effect and ±100 for the full control effect
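Delayed-death screen, second-generation endpoint: infected erythrocytes, 2% hematocrit, 0.05% parasitemia final; 96 hours at 37 C, 5% CO2; luciferase detection reagent; luminescence decrease equals reduced growth.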
Pf growth 48h: inhibits P. falciparum growth in the first generation, 48 h; P. falciparum luciferase growth in erythrocytes, 48 h; Potency, µM (series often up to 28.7 µM), without a hit: at the highest dose activity change, negative = inhibition, actives largely listed as inhibitors; 5.9% of 310,000 active; also: potency is read from the fitted curve at half-maximal effect; % is scaled to controls: 0 for no effect and ±100 for the full control effect
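Luciferase-expressing P. falciparum in infected erythrocytes (2% hematocrit, 0.1% parasitemia final) in RPMI 1640/0.5% Albumax were exposed to compound for 48 hours at 37 C, 5% CO2; growth read as luminescence.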
CHX counter: affects cycloheximide protein synthesis inhibition readout, counter-screen. cell reporter, cycloheximide protein synthesis inhibition counterscreen. max response, %. 12% of 300,000 active. AID 2314; in the data active = max response mostly above about 13%, no sharp cut-off; inactive = mostly below about 14%; also: read at 38.3 µM for the half of the compounds with a filed dose; 0% is about no effect
LASV entry inh: inhibitors of Lassa virus binding or cell entry. Lassa virus pseudotype entry inhibition, cell reporter. Potency, µM (series often up to 37.9 µM), without a hit: top-dose activity change, negative = inhibition, usual class: inhibitors. 1.2% of 300,000 active. AID 540256; calls by dose curve; tested in HEK293 cells; also: potency is read from the fitted curve at half-maximal effect; % is scaled to controls: 0 for no effect and ±100 for the full control effect; nearly all actives have a fitted effect of over 50% in size
Shiga toxin inh: inhibitors of Shiga toxin in Vero cells; AID 2315; inhibition, % at 38.7 µM; 9.2% of 290,000 active; Vero cells, Shiga toxin protein synthesis inhibition reporter; in the data active = inhibition mostly above about 28%, no sharp cut-off; inactive = mostly below about 43%; also: 0% is about no effect
Marburg entry inh: Marburg virus entry inhibition | AID 540276 | Marburg virus pseudotyped entry inhibition, cell reporter | Potency, µM (titrated, usually from 37.8 µM), for the others: at the highest dose activity change, negative = inhibition, most hits filed as inhibitors | 1.8% of 300,000 active; calls by dose curve; tested in HEK293 cells; also: potency is read from the fitted curve at half-maximal effect; % is scaled to controls: 0 for no effect and ±100 for the full control effect
* marks the source's active call; other numbers are inactive results; i = inactive; ? = inconclusive; . = no result shown; [ ] = another dose, or the depositor's remark. Unless noted, calls follow the shape of the dose curve; as a rule, active = well fitted inhibition curve with a large enough effect; inconclusive = small, poorly fitted or top-dose-only effect, or another doubt; inactive = no such curve, though single readings can be large or run the other way.

SMILES	Pf growth 96h	Pf growth 48h	CHX counter	LASV entry inh	Shiga toxin inh	Marburg entry inh
C=CCSc1nsc(N)n1	?	-19%	-2	-4%	-9	-4%
CCC(=O)N(CCC(Cc1ccccc1)c1ccc2c(c1)OCO2)Cc1ccccc1F (centres undefined)	12µM*	?	3	?	-22	13µM*
CC1(c2ccccc2Br)NC(=O)N(CC(=O)NC2CCCCC2)C1=O (centres undefined)	12µM*	?	.	.	.	.
CCCCc1nc(C(N)=O)c2[nH]c(=O)n(-c3ccc(OC)c(OC)c3)c2n1	0%	8%	-2	.	18	.
CCOc1ccccc1CNC(=O)C1CCCN(c2nnc(C)c3c(C)n(-c4ccccc4)nc23)C1 (centres undefined)	38%	13µM*	6	1%[46.1 µM]	7	.
CC(=O)c1cccc(-n2c(CCC(=O)O)ccc2-c2ccccc2)c1	3%	-12%	40*	0%[46.1 µM]	75*	?
COc1ccc(N(CC(=O)NCCc2ccccc2)S(=O)(=O)c2ccc(OC)c(OC)c2)cc1	.	.	.	6.3µM*	.	.
CN(C)S(=O)(=O)c1ccc(-c2csc(N/N=C/c3ccc(O)cc3)n2)cc1	0.066µM*	0.33µM*	14*	7.1µM*	32	7.3µM*
CCOc1ccc(N(C(=O)c2snc(C(N)=O)c2N)C(C(=O)NCC2CCCO2)c2ccc(C)o2)cc1 (centres undefined)	?	?	18*	.	47*	-6%[46.1 µM]
CCOc1ccccc1/C=N/Nc1ccc(Cl)nn1	-28%	.	14	11%	19	-5%
O=C(c1ccc2c(Cl)c3c(nc2c1)CCCC3)N1CCN(c2ccc(Cl)cc2)CC1	.	.	.	3%[46.1 µM]	.	7%[46.1 µM]
COc1cccc(NC(=O)CN(C)C(=O)Cc2cccc3ccccc23)c1	-20%	?	.	.	.	.
Cc1ccc(C)c(NC(=O)c2cc(-c3cc(C)c(C)cc3O)n[nH]2)c1	?	6.6µM*	30*	.	61*	.
O=[N+]([O-])c1ccc(O)c(C=Nc2cccc3ccccc23)c1	?	-25%	-3	5%[46.1 µM]	-3	-8%[46.1 µM]
CC(=O)N1N=C(c2ccccc2)CC1c1ccccc1[N+](=O)[O-] (centres undefined)	-9%	?	14	3%	-6	7%
O=C(Nc1sc2c(c1C(=O)c1ccc(Cl)cc1)CCCC2)c1cccnc1	?	?	10	?	16	3%
O=c1[nH]oc2c1CCNC2	?	7%	.	-19%	.	?
COc1ccc(-n2cc(-c3ccccc3)c3c(NCCCN4CCOCC4)ncnc32)cc1	-5%	-21%	-8	-15%	-19	?
O=C(CSc1nnc(Cc2cccs2)n1Cc1ccco1)Nc1cccc(Cl)c1	-10%	?	1	-10%	1	?
COc1cccc(-c2cc(C(=O)N3CCCc4ccccc43)no2)c1	?	?	28*	-21%	46*	2%
Cc1cccc(C)c1NC(=O)CSc1nnc([C@@H]2CCCN2C(=O)OC(C)(C)C)o1	-10%	-5%	0	?	23	2%
O=C(c1ccco1)N1CCN(S(=O)(=O)c2ccc(Oc3ccccc3)cc2)CC1	-25%	-12%	0	-21%	10	?
COC(=O)Cn1c(C)nc2c(sc3nc(C)cc(C)c32)c1=O	84%	142%	49*	5%	111*	?
COc1cc(/C(C)=N/NC(=O)CSc2nncn2C)ccc1OCc1ccccc1Cl	?	?	38*	6%	84*	1%
COc1ccc(C(CNC(=O)Cc2ccccc2)N2CCCCC2)cc1 (centres undefined)	2%	-10%	-2	1%	3	?
SMILES	Pf growth 96h	Pf growth 48h	CHX counter	LASV entry inh	Shiga toxin inh	Marburg entry inh
O=C(O)C1CCCCC1C(=O)NCc1cn2ccccc2n1 (centres undefined)	17%	9%	-3	.	3	.
O=C(Nc1ncn[nH]1)c1cccc(F)c1	1.5µM*	38%	.	.	.	.
O=C(CCC1CCCN(C(=O)c2ccc3cc[nH]c3c2)C1)N1CCN(c2ccccn2)CC1 (centres undefined)	9%	?	8	?	-6	?
COc1cccc(NC(=S)N2CCN(C(c3ccccc3)c3ccccc3)CC2)c1	31%	26%	-4	?	-7	?
CN(C(=O)c1cccc(S(=O)(=O)NCc2ccccc2)c1)C1CCCCC1	.	.	.	-12%	.	-12%
Cc1ccc(C)c2c1cc(C)c1nnc(SCC(=O)Nc3nc4c(s3)CCCC4)n12	11%	-1%	-1	-35%	-7	?
O=[N+]([O-])c1ccccc1/C=N/Nc1nc(N2CCCC2)nc(N2CCCC2)n1	?	7%	8	-18%	-13	?
O=C1COc2ccc(C(=O)COC(=O)c3ccccc3[N+](=O)[O-])cc2N1	25%	1%	.	1%	.	-3%
Cc1ccc(NC(=O)c2sc3nc(-c4ccncc4)ccc3c2N)cc1	.	.	.	16%[46.1 µM]	.	6%[46.1 µM]
Cc1ccc(C(=O)N/N=C/c2cccc(OC(=O)/C=C/c3ccco3)c2)cn1	?	31%	33*	-10%	86*	11%[46.1 µM]
Cc1ccccc1OCC(=O)Nc1cc(Cl)ccc1Oc1ccccc1	5.2µM*	?	-4	-2%	-11	14%
Cc1ccc2oc(C(=O)Nc3ccc(S(=O)(=O)Nc4onc(C)c4C)cc3)c(C)c2c1	?	3%	-2	9%[46.1 µM]	-9	8%[46.1 µM]
COCCC1CCCCN1C(=O)c1cc(COc2ccc(C)nc2)on1 (centres undefined)	?	-12%	49*	-10%	45	?
CCC1CCCCN1S(=O)(=O)c1ccc(NC(=O)c2cccs2)cc1 (centres undefined)	-19%	2.3µM*	1	5.2µM*	16	-2%
CC(=O)Nc1ccc(S(=O)(=O)NCC2CCC(C(=O)NCCCN3CCCC3=O)CC2)cc1 (centres undefined)	?	-1%	-2	11%	-5	4%
c1ccc(CN(Cc2cccs2)C(c2cccs2)c2nnnn2C2CCCC2)cc1 (centres undefined)	.	13µM*	-3	-16%	-21	?
CCc1cccc(CC)c1NC(=O)c1cccc(S(=O)(=O)N2CCN(C)CC2)c1	-22%	3%	-2	3%	-16	-14%
C[n+]1ccc(/C=C/c2ccc(Br)cc2)cc1	1.3µM*	0.33µM*	4	-24%	3	?
CCN(CC)C(=O)C(=O)c1c(-c2ccccc2)[nH]c2ccccc12	-19%	?	-3	16%	-11	0%
O=C(N/N=C1/CCc2ccccc21)C1CC1	55%	26%	33*	-4%	92*	9%[46.1 µM]
CNc1cc([N+](=O)[O-])ccc1N/C=C/C(=O)c1cccs1	15%	?	33*	9%	107*	13%[46.1 µM]
CC(C)CC(=O)NC(=S)NCCc1ccccc1	?	?	26*	-3%	57*	-9%[46.1 µM]
Cc1ccc(-c2noc(-c3ccc(NCc4cccnc4)c([N+](=O)[O-])c3)n2)cc1	.	.	.	2%[46.1 µM]	.	-6%[46.1 µM]
CCOc1cc(S(=O)(=O)NCCc2ccccc2C)c(OCC)cc1-n1cnnn1	?	?	-3	-21%	0	?
